± gives the standard deviation of the averaged measurements.
Test system: E. coli BW25113 marRABp lux reporter
Assay: promoter activity interaction Z-score (Lux/OD deviation from empty-vector control); higher = stronger promoter induction by the compound
Description: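 E. coli BW25113 (wild type or ΔmarA/ΔsoxS/Δrob) carrying pTU175 luxCDABE promoter reporters was grown in LB in 384-well plates at 37°C with each of 94 compounds at 4 two-fold concentrations, in biological duplicates. Luminescence and OD600 were read every 30 min for 12 h and integrated as AUC over 8 h (0-8 h WT, 1-9 h mutants). Lux AUC was divided by OD AUC; the interaction score is the residual of a Huber robust fit of each promoter against the empty-vector control, then Z-transformed per promoter.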

SMILES: O=C(O)c1cn(C2CC2)c2cc(N3CCNCC3)c(F)cc2c1=O [Ciprofloxacin]
- promoter activity interaction Z-score (0.0012 µg/ml, genetic background: wild type): -0.376 ± 0.019
- promoter activity interaction Z-score (0.0012 µg/ml, genetic background: ΔmarA): -0.0878 ± 0.24
- promoter activity interaction Z-score (0.0012 µg/ml, genetic background: Δrob): -0.0711 ± 0.075
- promoter activity interaction Z-score (0.0012 µg/ml, genetic background: ΔsoxS): 0.251 ± 0.081
- promoter activity interaction Z-score (0.0025 µg/ml, genetic background: wild type): -0.228 ± 0.28
- promoter activity interaction Z-score (0.0025 µg/ml, genetic background: ΔmarA): -0.253 ± 0.031
- promoter activity interaction Z-score (0.0025 µg/ml, genetic background: Δrob): -0.0459 ± 0.41
- promoter activity interaction Z-score (0.0025 µg/ml, genetic background: ΔsoxS): 0.188 ± 0.098
- promoter activity interaction Z-score (0.005 µg/ml, genetic background: wild type): -0.472 ± 0.005
- promoter activity interaction Z-score (0.005 µg/ml, genetic background: ΔmarA): -0.302 ± 0.12
- promoter activity interaction Z-score (0.005 µg/ml, genetic background: Δrob): -0.138 ± 0.072
- promoter activity interaction Z-score (0.005 µg/ml, genetic background: ΔsoxS): 0.0987 ± 0.0052
- promoter activity interaction Z-score (0.0099 µg/ml, genetic background: wild type): 2.5 ± 0.32
- promoter activity interaction Z-score (0.0099 µg/ml, genetic background: ΔsoxS): 4.16

SMILES: Cc1onc(-c2ccccc2)c1C(=O)N[C@@H]1C(=O)N2[C@@H]1SC(C)(C)[C@@H]2C(=O)O [Oxacillin]
- promoter activity interaction Z-score (0.53 µg/ml, genetic background: wild type): -0.0416 ± 0.14
- promoter activity interaction Z-score (0.53 µg/ml, genetic background: ΔmarA): -0.145 ± 0.48
- promoter activity interaction Z-score (0.53 µg/ml, genetic background: Δrob): -0.0895 ± 0.14
- promoter activity interaction Z-score (0.53 µg/ml, genetic background: ΔsoxS): 0.143 ± 0.032
- promoter activity interaction Z-score (1.1 µg/ml, genetic background: wild type): 0.221 ± 0.0058
- promoter activity interaction Z-score (1.1 µg/ml, genetic background: ΔmarA): 0.189 ± 0.3
- promoter activity interaction Z-score (1.1 µg/ml, genetic background: Δrob): 0.0302 ± 0.28
- promoter activity interaction Z-score (1.1 µg/ml, genetic background: ΔsoxS): 0.214 ± 0.17
- promoter activity interaction Z-score (2.1 µg/ml, genetic background: wild type): -0.151 ± 0.12
- promoter activity interaction Z-score (2.1 µg/ml, genetic background: ΔmarA): -0.0728 ± 0.16
- promoter activity interaction Z-score (2.1 µg/ml, genetic background: Δrob): 0.0223 ± 0.02
- promoter activity interaction Z-score (2.1 µg/ml, genetic background: ΔsoxS): 0.133 ± 0.06
- promoter activity interaction Z-score (4.2 µg/ml, genetic background: wild type): 0.0879 ± 0.03
- promoter activity interaction Z-score (4.2 µg/ml, genetic background: ΔmarA): 0.194 ± 0.076
- promoter activity interaction Z-score (4.2 µg/ml, genetic background: Δrob): -0.03 ± 0.043
- promoter activity interaction Z-score (4.2 µg/ml, genetic background: ΔsoxS): 0.211 ± 0.2

SMILES: COc1cc(C=O)ccc1O [Vanillin]
- promoter activity interaction Z-score (19 µg/ml, genetic background: wild type): -0.156 ± 0.018
- promoter activity interaction Z-score (19 µg/ml, genetic background: ΔmarA): -0.451 ± 0.34
- promoter activity interaction Z-score (19 µg/ml, genetic background: Δrob): 0.0366 ± 0.23
- promoter activity interaction Z-score (19 µg/ml, genetic background: ΔsoxS): -0.21 ± 0.21
- promoter activity interaction Z-score (38 µg/ml, genetic background: wild type): 0.304 ± 0.065
- promoter activity interaction Z-score (38 µg/ml, genetic background: ΔmarA): 0.0122 ± 0.2
- promoter activity interaction Z-score (38 µg/ml, genetic background: Δrob): 0.119 ± 0.4
- promoter activity interaction Z-score (38 µg/ml, genetic background: ΔsoxS): -0.0492 ± 0.056
- promoter activity interaction Z-score (76.1 µg/ml, genetic background: wild type): 0.913 ± 0.07
- promoter activity interaction Z-score (76.1 µg/ml, genetic background: ΔmarA): 0.599 ± 0.31
- promoter activity interaction Z-score (76.1 µg/ml, genetic background: Δrob): 0.595 ± 0.066
- promoter activity interaction Z-score (76.1 µg/ml, genetic background: ΔsoxS): 0.224 ± 0.12
- promoter activity interaction Z-score (152.1 µg/ml, genetic background: wild type): 1.28 ± 0.41
- promoter activity interaction Z-score (152.1 µg/ml, genetic background: ΔmarA): 1.702 ± 0.0098
- promoter activity interaction Z-score (152.1 µg/ml, genetic background: Δrob): 1.077 ± 0.0082
- promoter activity interaction Z-score (152.1 µg/ml, genetic background: ΔsoxS): 0.812 ± 0.084

Reference: the supplement of paper PMC12282887
